From PubChem BioAssay come the findings set out here.

In the experiment the target is Neurogenic locus notch homolog protein 2 (Homo sapiens) (UniProt Q04721). The experiment is described as follows: Notch2 binders on small-molecule microarrays, primary screen, biochemical, small-molecule microarray, 635 nm fluorescence, stem cell growth factors (AID 1073). Conditions: Notch2 binding, higher = more signal.
Chain of Neurogenic locus notch homolog protein 2 (Homo sapiens) (Q04721 whole entry, looked up): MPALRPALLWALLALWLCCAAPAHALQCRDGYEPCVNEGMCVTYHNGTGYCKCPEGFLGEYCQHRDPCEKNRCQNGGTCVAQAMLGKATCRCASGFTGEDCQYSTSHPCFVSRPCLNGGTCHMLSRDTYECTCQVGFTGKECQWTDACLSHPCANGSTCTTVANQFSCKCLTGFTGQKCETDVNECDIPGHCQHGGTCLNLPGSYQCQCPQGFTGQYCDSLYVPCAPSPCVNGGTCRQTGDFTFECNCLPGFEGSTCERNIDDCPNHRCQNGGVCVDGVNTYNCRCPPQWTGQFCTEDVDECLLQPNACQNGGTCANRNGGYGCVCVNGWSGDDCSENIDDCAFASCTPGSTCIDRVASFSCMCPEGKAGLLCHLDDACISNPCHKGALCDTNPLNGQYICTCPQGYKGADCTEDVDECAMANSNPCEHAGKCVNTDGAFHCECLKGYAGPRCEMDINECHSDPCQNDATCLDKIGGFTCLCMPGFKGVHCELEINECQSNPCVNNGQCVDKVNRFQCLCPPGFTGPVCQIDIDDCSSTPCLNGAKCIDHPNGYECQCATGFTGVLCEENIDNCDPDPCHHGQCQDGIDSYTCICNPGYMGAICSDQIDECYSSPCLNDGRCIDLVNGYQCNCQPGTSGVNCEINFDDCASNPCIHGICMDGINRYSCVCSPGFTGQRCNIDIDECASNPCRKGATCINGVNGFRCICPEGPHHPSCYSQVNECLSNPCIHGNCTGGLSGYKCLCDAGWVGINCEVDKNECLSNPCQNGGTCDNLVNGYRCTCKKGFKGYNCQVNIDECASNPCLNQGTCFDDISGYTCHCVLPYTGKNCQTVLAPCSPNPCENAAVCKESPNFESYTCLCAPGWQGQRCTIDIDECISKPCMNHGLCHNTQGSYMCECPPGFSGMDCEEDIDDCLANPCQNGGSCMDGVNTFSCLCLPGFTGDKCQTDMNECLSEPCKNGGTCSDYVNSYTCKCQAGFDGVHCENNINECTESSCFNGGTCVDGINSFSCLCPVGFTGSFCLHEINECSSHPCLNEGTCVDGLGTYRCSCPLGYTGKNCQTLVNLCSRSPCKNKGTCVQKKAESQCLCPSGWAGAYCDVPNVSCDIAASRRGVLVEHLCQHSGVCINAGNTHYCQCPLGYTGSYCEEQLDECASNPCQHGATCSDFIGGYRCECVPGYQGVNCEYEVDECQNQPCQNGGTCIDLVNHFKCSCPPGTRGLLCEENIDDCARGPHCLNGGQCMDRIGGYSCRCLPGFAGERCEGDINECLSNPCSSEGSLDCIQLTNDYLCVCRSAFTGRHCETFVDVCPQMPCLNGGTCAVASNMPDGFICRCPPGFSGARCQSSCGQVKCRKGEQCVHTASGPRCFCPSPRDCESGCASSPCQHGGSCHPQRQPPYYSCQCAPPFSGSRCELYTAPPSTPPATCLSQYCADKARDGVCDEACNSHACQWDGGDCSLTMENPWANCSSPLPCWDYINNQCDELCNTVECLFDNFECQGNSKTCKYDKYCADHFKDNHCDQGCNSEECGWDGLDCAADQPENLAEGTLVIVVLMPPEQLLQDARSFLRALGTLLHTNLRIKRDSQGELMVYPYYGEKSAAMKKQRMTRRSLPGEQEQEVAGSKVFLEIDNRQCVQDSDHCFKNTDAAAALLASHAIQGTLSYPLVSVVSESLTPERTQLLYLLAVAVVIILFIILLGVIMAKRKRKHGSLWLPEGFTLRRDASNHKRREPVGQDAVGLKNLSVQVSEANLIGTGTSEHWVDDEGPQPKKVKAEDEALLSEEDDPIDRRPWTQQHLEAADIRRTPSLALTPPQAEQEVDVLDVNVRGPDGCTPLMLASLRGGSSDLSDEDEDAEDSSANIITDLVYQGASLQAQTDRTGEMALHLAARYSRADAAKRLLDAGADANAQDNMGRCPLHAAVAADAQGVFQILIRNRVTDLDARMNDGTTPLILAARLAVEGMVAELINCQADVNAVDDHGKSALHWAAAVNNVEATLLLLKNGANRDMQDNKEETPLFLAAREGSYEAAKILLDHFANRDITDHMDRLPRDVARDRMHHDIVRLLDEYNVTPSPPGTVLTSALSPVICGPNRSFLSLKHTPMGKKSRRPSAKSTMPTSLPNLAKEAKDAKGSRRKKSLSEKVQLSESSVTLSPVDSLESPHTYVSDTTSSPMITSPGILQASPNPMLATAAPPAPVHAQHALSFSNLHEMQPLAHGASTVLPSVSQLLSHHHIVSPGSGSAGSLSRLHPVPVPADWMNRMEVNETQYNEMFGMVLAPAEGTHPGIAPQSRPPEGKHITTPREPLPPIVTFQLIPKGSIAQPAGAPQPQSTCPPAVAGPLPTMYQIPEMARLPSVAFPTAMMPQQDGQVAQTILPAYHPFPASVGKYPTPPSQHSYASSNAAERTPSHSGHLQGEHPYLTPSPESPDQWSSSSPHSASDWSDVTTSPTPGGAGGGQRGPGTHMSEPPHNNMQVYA
In turn, `COCCOC(=O)N1C(=O)[C@@]2(c3cc(C#CCC(C(=O)OC)C(=O)OC)ccc31)[C@H](c1ccccc1OCCO)N1[C@H](c3ccccc3)[C@H](c3ccccc3)OC(=O)[C@H]1[C@@H]2C(N)=O` came in with a composite z-score of 0.923.

The compound `CC(C)NC(=O)[C@@H]1c2ccccc2C(=O)N(Cc2ccccc2Cl)[C@H]1c1ccc(CO)cc1` showed a composite z-score of -0.387.

In turn, `COc1ccc(CCNC(=O)[C@@]2(c3ccc([N+](=O)[O-])cc3)CC(=O)N(CC34CC5CC(CC(C5)C3)C4)[C@@H]2c2ccc(CO)cc2)cc1` showed a composite z-score of 1.14.

As for `COc1ccc(CCNC(=O)[C@@H]2c3ccccc3C(=O)N(Cc3ccc(OC(F)(F)F)cc3)[C@H]2c2ccc(CO)cc2)cc1`, the composite z-score was found to be 0.0125.

The compound `CCOC(=O)[C@H]1C[C@H]2O[C@@]23C[C@H]1C(=O)N1CCCC1[C@@H]3O[Si](C)(C)C(C)(C)C` (stereo partly specified) registered a composite z-score of -0.547.

`Cc1cc(C)cc(N2C(=O)CS(=O)(=O)C2c2cccc([N+](=O)[O-])c2)c1` (stereo unspecified) registered a composite z-score of 1.17.

In turn, `O=C(CS)NCCCCCCNC(=O)[C@H]1C[C@H]2C(=O)N3CCC[C@H]3C(=O)N2[C@H]1c1cccc(OCCO)c1` registered a composite z-score of 0.698.

`C=CC(COC(C)=O)NS(=O)(=O)c1ccc(Br)cc1` (stereo unspecified) came in with a composite z-score of 0.363.

With `CCCC[C@H]1OB(O)C[C@H]2C1=C(C)C[C@H]1C(=O)N(Cc3ccccc3)C(=O)[C@H]12`, the composite z-score amounted to 0.316.

`O=C1OCCC/C=C\[C@H]2OC34C=CCN(Cn5nnc6ccccc65)C(=O)[C@H]3N(CCCCCO)C(=O)[C@@H]4C12` (stereo partly specified): the composite z-score is -0.919.

In turn, `CC(C)C[C@@H]1NC(=O)[C@@H]2C[C@H](C(=O)NCCCCCC[N+](C)(C)C)[C@H](c3ccc(O)cc3)N2C1=O` yielded a composite z-score of -0.344.
